Laboratory results: PubChem BioAssay
Values without a mark were called inactive. Entries that show only a call come without a potency. For some assays here: Potency and affinity values are given separately. Calls of active or inactive are those of the source. Unless noted, how the calls were made is not given here.

Legend:
[1] = antimalarial activity against Dd2 strain (AID 2302;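 active means growth inhibition above 50% at the single 2 µM test dose, taken to imply half-maximal potency below 2 µM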); settings: P. falciparum Dd2 in RBCs, LDH growth readout, 72 h; at 2 µM; hits give high values
[2] = human hepatoma cell viability loss – ATP luminescence, cytotoxicity control for P. falciparum antimalarial project, primary screen (AID 2303;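 active means inhibition above 50%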); settings: HepG2 viability, 24-48 h, at 10 µM, hits give high values
[3] = target: L-lactate dehydrogenase (Plasmodium falciparum (isolate CDC / Honduras)) (UniProt Q27743); assay: PfLDH activity inhibition – cell lysate, 3D7 strain, counter-screen for P. falciparum growth inhibition project (AID 2304); settings: P. falciparum 3D7 crude extract, LDH APAD/NBT absorbance; at 2 µM; hits give high values
Sequence of L-lactate dehydrogenase (Plasmodium falciparum (isolate CDC / Honduras)) (Q27743 whole entry, looked up): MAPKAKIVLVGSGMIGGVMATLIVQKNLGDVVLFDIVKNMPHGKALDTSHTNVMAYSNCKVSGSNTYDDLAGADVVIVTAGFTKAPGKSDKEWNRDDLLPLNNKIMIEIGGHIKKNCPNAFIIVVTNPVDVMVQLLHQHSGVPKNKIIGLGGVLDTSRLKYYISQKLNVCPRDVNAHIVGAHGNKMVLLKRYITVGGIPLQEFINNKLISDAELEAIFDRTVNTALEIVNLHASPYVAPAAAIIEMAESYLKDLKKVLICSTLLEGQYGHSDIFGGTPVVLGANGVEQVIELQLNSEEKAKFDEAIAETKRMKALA

[4] = inhibition of 3D7 malaria parasite growth – strain 3D7 (AID 2306); settings: P. falciparum 3D7 erythrocytic growth, LDH absorbance, 72 h; at 2 µM; hits give high values
[5] = target: Calcium-dependent protein kinase 1 (Plasmodium falciparum (isolate 3D7)) (UniProt P62344); assay: PfCDPK1 kinase inhibitors, biochemical, TCAMS library (AID 1159585; cut-off not given, nearly all actives have IC50 up to about 0.98 µM;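 further: inhibitors leave more ATP so luminescence rises with inhibition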); settings: recombinant PfCDPK1, Kinase-Glo ATP depletion luminescence
Sequence of Calcium-dependent protein kinase 1 (Plasmodium falciparum (isolate 3D7)) (P62344 whole entry, looked up): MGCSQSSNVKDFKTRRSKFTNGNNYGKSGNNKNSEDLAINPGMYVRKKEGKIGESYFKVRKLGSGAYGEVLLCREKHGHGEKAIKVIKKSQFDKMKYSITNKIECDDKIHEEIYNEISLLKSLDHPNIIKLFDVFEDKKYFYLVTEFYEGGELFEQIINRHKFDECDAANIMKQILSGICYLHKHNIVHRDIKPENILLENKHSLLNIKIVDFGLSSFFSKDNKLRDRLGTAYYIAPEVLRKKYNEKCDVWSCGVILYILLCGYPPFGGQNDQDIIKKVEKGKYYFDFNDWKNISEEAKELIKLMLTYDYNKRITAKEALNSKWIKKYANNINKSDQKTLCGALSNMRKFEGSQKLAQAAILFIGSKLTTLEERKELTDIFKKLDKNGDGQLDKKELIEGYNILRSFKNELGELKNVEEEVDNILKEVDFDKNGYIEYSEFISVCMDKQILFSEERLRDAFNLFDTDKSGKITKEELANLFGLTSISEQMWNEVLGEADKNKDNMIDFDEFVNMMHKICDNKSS

[6] = target: Plasmodium falciparum protein kinase 6 (PK6, PF3D7_1337100) (UniProt Q8IDW1); assay: PfPK6 kinase inhibitors, biochemical, TCAMS library (AID 1159586); settings: recombinant PfPK6, Kinase-Glo ATP depletion luminescence
Sequence of Plasmodium falciparum protein kinase 6 (PK6, PF3D7_1337100) (Q8IDW1 1-305): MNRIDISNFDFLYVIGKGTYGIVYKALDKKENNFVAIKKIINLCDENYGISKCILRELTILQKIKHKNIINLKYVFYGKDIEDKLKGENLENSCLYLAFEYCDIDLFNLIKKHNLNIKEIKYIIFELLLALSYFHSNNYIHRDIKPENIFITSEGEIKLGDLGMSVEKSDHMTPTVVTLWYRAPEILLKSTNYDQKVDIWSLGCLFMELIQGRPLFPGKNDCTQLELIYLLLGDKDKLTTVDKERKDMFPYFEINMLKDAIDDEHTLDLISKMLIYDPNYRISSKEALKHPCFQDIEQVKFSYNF

[7] = target: Protein kinase 7 (PK7), Plasmodium falciparum 3D7 (PF3D7_0213400) (UniProt Q7YTF7); assay: inhibition of Plasmodium PK7 catalytic activity – biochemical, TCAMS antimalarial set, Kinase-Glo luminescence (AID 1159587); settings: recombinant PfPK7, Kinase-Glo ATP depletion luminescence
Sequence of Protein kinase 7 (PK7), Plasmodium falciparum 3D7 (PF3D7_0213400) (Q7YTF7 1-343): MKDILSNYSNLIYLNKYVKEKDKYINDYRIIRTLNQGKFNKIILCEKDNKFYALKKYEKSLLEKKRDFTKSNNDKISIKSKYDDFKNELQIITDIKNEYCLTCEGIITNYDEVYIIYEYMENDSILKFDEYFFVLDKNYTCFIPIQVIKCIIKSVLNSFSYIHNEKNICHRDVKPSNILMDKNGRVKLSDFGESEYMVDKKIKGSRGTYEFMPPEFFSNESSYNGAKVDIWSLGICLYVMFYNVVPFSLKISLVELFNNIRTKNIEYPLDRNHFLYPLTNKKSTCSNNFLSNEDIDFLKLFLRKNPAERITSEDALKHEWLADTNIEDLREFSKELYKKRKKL

[8] = target: Calcium-dependent protein kinase 4 (Plasmodium falciparum (isolate 3D7)) (UniProt Q8IBS5); assay: PfCDPK4 kinase inhibitors, biochemical, TCAMS library (AID 1159588; cut-off not given, nearly all actives have IC50 up to about 0.91 µM); settings: recombinant PfCDPK4, Kinase-Glo ATP depletion luminescence
Sequence of Calcium-dependent protein kinase 4 (Plasmodium falciparum (isolate 3D7)) (Q8IBS5 whole entry, looked up): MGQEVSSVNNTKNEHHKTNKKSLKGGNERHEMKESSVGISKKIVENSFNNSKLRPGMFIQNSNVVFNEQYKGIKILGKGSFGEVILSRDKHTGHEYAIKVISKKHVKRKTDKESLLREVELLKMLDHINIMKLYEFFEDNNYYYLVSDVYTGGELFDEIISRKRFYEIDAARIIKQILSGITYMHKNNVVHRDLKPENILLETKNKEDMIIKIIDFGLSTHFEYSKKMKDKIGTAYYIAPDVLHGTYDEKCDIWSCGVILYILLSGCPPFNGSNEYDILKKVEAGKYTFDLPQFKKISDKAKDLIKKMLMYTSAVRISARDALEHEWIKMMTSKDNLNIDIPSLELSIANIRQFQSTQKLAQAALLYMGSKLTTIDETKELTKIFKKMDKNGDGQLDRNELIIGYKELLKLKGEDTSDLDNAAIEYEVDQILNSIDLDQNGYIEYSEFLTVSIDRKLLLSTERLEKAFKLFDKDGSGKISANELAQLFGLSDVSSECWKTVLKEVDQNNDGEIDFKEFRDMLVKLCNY

SMILES	growth inhibition [1]	inhibition [2]	inhibition [3] [%]	growth inhibition [4]	outcome [5]	outcome [6]	outcome [7]	outcome [8]
CCOC(=O)N1CCC(NC(=O)c2ccc(C(C)(C)C)cc2OC)CC1	-5%	-7%	0	88% (active)	inactive	inactive	inactive	inactive
Cc1cnc(Nc2cccc(CCN3CCOCC3)c2)nc1NC(C)C	76% (active)	53% (active)	1	97% (active)	inactive	inactive	inactive	inactive
CCCn1c(=N)c(C(=O)NCCc2ccccc2)cc2c(=O)n3cccc(C)c3nc21	64% (active)	8%	2	100% (active)	inactive	inactive	inactive	inactive
CCc1ccccc1N=C1c2c(cccc2[N+](=O)[O-])C(=O)C1C(C)=O (stereo not given)	96% (active)	-6%	4	99% (active)	inactive	inactive	inactive	inactive
CS(=O)(=O)Nc1cccc(-c2cnc3[nH]cc(-c4ccc(CCC(=O)O)cc4)c3c2)c1	78% (active)	7%	2	98% (active)	inactive	inactive	inactive	inactive
CCCCCCOc1ccc(C(=O)N[C@H]2CCN(CCCCCNC(=O)/C=C/c3ccc(Cl)c(Cl)c3)C2)cc1	25%	10%	-5	99% (active)	inactive	inactive	inactive	inactive
NC(=S)Cc1ccc2c(c1)OCO2	-3%	43%	-2	96% (active)	inactive	inactive	inactive	inactive
COc1ccc(CN(C)CCCc2ccc(NC(=O)c3cccc4c(=O)c5cccc(F)c5[nH]c34)cc2)cc1OC	94% (active)	100% (active)	0	100% (active)	inactive	inactive	inactive	inactive
Nc1nc(N)c2c(Cc3ccc(Br)cc3)cccc2n1	20%	28%	0	99% (active)	inactive	inactive	inactive	inactive
Cn1cnc(CCNC(=O)c2ccc(-c3ccc(-c4nc5ccc(C(F)(F)F)cc5[nH]4)s3)cc2)c1	99% (active)	75% (active)	-2	102% (active)	inactive	inactive	inactive	inactive
CCCNCc1ccc(-c2ccc(CN(CCOC)C(=O)c3ccccc3)cc2)nc1	25%	16%	-7	94% (active)	inactive	inactive	inactive	inactive
CN(C)[C@@H]1C(=O)C(C(N)=O)=C(O)[C@@]2(O)C(=O)C3=C(O)c4c(O)ccc(C#Cc5ccccn5)c4C[C@H]3C[C@@H]12	75% (active)	17%	-6	92% (active)	inactive	inactive	inactive	inactive
Cc1nnsc1C(=O)Nc1cccc(-c2ccc(-c3nc4c(C)cccc4[nH]3)s2)c1	44%	46%	4	100% (active)	inactive	inactive	inactive	inactive
Cc1c[nH]c2ccc(/C=C/C(=O)NC3CCC(CCN4CCc5ccc(C#N)cc5CC4)CC3)cc12 (stereo not given)	91% (active)	9%	0	101% (active)	inactive	inactive	inactive	inactive
COc1ccccc1CNC(=O)c1ccc(N2CCN(c3ccncc3)CC2)cn1	17%	16%	2	96% (active)	inactive	inactive	inactive	inactive
CCC(C)CC(=O)Nc1ccc(OC)c(S(=O)(=O)N[C@@H]2CCN(C#N)C2)c1 (stereo not given in full)	77% (active)	16%	0	94% (active)	inactive	inactive	inactive	inactive
Cc1ccc(F)c(NC(=O)c2c(-c3c(F)cccc3Cl)noc2C)c1	18%	13%	0	90% (active)	inactive	inactive	inactive	inactive
CCNc1cc(C(=O)N[C@@H](Cc2cccc(F)c2)[C@H](O)CNC(C)CCCC(C)C)cc(N2CCCCS2(=O)=O)c1 (stereo not given in full)	97% (active)	-3%	-4	98% (active)	inactive	inactive	inactive	inactive
CN1CCN(CCCN(Cc2csc(-c3ccc(CNCc4ccccc4)cc3)n2)S(=O)(=O)c2cccc3cccnc23)CC1	32%	5%	1	89% (active)	inactive	inactive	inactive	inactive
O=C(Nc1cccc(CN2CCCN(Cc3ccccc3)CC2)c1)c1ccc(-c2ccccc2)cc1	8%	45%	-1	85% (active)	inactive	inactive	inactive	inactive

SMILES	growth inhibition [1]	inhibition [2]	inhibition [3] [%]	growth inhibition [4]	outcome [5]	outcome [6]	outcome [7]	outcome [8]
N#Cc1cccc(Nc2nccc(NCC(O)c3ccc(C(F)(F)F)cc3)n2)c1 (stereo not given)	98% (active)	23%	4	102% (active)	inactive	inactive	inactive	inactive
CC(CN1CCN(CC(c2ccc(F)cc2)N2CCN(C)CC2)CC1)C(=O)c1ccc(O)cc1 (stereo not given)	10%	-2%	-5	97% (active)	inactive	inactive	inactive	inactive
O=C(NC1CCC(N2CCCC(OCc3ccccc3)C2)CC1)c1cc2ccccc2[nH]1 (stereo not given)	11%	38%	-1	94% (active)	inactive	inactive	inactive	inactive
CN1CCN(S(=O)(=O)c2cccc(Nc3nccc(N(C)c4ccc5c(c4)nc(NC(=O)c4cccs4)n5C)n3)c2)CC1	59% (active)	25%	-6	99% (active)	inactive	inactive	inactive	inactive
COc1c(I)cc(Cc2cnc(N)nc2N)cc1I	0%	5%	-8	91% (active)	inactive	inactive	inactive	inactive
COc1ccc2ncc(F)c(CCN3CC[C@@H](CNCc4cc(C)c5c(c4)OCCO5)C3)c2n1	44%	22%	0	98% (active)	inactive	inactive	inactive	inactive
Cc1cccc(Cn2c(C(N)=O)nn(-c3ccc([N+](=O)[O-])cc3C#N)c2=S)c1	48%	1%	2	101% (active)	inactive	inactive	inactive	inactive
O=S(=O)(c1cccc2cccnc12)N1CCN(C2CCCCC2)CC1	10%	15%	1	96% (active)	inactive	inactive	inactive	inactive
Cc1cc(NC(=O)c2coc3cc(F)c(N4C[C@@H](C)N(C)[C@@H](C)C4)cc23)ccc1-n1ccnc1	42%	-9%	-3	96% (active)	inactive	inactive	inactive	inactive
Cc1[nH]c2ccc(-c3ccccc3)cc2c(=O)c1Br	97% (active)	-13%	4	97% (active)	inactive	inactive	inactive	inactive
Cc1cc(=O)c(-c2ccc(Oc3cccc(Cl)c3)cc2)c(C)[nH]1	89% (active)	23%	0	95% (active)	inactive	inactive	inactive	inactive
Cc1nc(-c2ccccc2)nc(N2CCN(C(=O)c3ccco3)CC2)c1Cc1ccccc1F	86% (active)	7%	1	95% (active)	inactive	inactive	inactive	inactive
Cc1ccoc1C(=O)Nc1cccc(-c2cccc(-c3nc4c(C)cccc4[nH]3)c2)c1	79% (active)	17%	-3	101% (active)	inactive	inactive	inactive	inactive
Cc1cccc2[nH]c(-c3cccc(-c4cccc(NC(=O)Nc5ccc(F)c(F)c5F)c4)c3)nc12	99% (active)	32%	4	100% (active)	inactive	inactive	inactive	inactive
O=C(NCCc1ccccc1)N(Cc1ccccc1-c1cccc(CNCCc2ccccc2)c1)C1CCN(Cc2ccccc2)CC1	88% (active)	100% (active)	4	100% (active)	inactive	inactive	inactive	inactive
Fc1ccc2nc(-c3cccc(-c4ccc(CN5CCCCC5)cc4)c3)[nH]c2c1	97% (active)	46%	-2	99% (active)	inactive	inactive	inactive	inactive
O=C(CC(=O)C(F)(F)F)c1ccccc1[N+](=O)[O-]	95% (active)	65% (active)	-6	97% (active)	inactive	inactive	inactive	inactive
Cc1sc(NC(=O)Cc2cccc(C(F)(F)F)c2)nc1-c1cccc(Cl)c1	95% (active)	15%	-3	101% (active)	inactive	inactive	inactive	inactive
O=C(Nc1cccc(N2CCC(NCCCn3ccnc3)CC2)c1)c1cccc(C(F)(F)F)c1	2%	8%	3	101% (active)	inactive	inactive	inactive	inactive
CN1CCN(CCCN(Cc2cccc(-c3cccc(CNC4CCCC4)c3)c2)C(=O)/C=C/c2ccccc2)CC1	99% (active)	84% (active)	-5	101% (active)	inactive	inactive	inactive	inactive
